From PubChem BioAssay (EPA / NIEHS)
Where “and” joins values, the source holds several entries; their conditions need not be identical. Identical values can stand only once. Some structures have more than one record in an assay (separate samples or runs), and their calls can disagree. Calls of active or inactive are those of the source. Rule for the calls: active = hit-call score of the fitted dose curve at least 0.9, where 1 is the maximum; inactive = score below 0.9.

Each compound was assayed on Matrix Metallopeptidase 1 (MMP1), MMP1 (gene 4312) (assay: BSK_hDFCGF_MMP1: BioMAP Diversity Plus: hDFCGF Assay for Matrix Metallopeptidase 1 (MMP1) Biomarker Activity (AID 2283064)). Details: primary human foreskin fibroblasts; actives raise or lower the signal.
Method in brief: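 ELISA read-out of MMP1 from human foreskin fibroblasts (primary skin cells), 24 h post-dose. Gain or loss of signal was fitted bidirectionally versus DMSO negative control; cytotoxicity was checked by SRB in parallel cultures.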

Row | SMILES | outcome | AC50
1 | O=S(=O)(OCC(F)(F)F)C(F)(F)C(F)(F)C(F)(F)C(F)(F)F | inactive | 
2 | C=CC(=O)OCC(F)(F)C(F)(F)C(F)(F)C(F)(F)C(F)(F)C(F)(F)C(F)(F)C(F)F | inactive | 
3 | NS(=O)(=O)C(F)(F)C(F)(F)C(F)(F)C(F)(F)C(F)(F)C(F)(F)F | inactive | 
4 | CC(C)CCCC(C)CCO (stereo unspecified) | inactive | 
5 | CCN(CC)c1ccc(C=O)cc1 | inactive | 
6 | O=C=Nc1cccc2c(N=C=O)cccc12 | inactive | 
7 | C=CC(=O)OCCC(F)(F)C(F)(F)C(F)(F)C(F)(F)F |  | 14.5 µM (active) and 18.3 µM (active)
8 | OCCCCC(F)(F)C(F)(F)C(F)(F)C(F)(F)F | inactive | 
9 | O=C(O)CCC(F)(F)C(F)(F)C(F)(F)C(F)(F)C(F)(F)C(F)(F)C(F)(F)F | inactive | 
10 | O=S(=O)(Cl)C(F)(F)C(F)(F)C(F)(F)C(F)(F)C(F)(F)C(F)(F)C(F)(F)C(F)(F)F | inactive | 
11 | O=C(Cl)C(F)(F)C(F)(F)C(F)(F)C(F)(F)C(F)(F)C(F)(F)F | inactive | 
12 | Cc1cc(O)c(C(C)(C)C)cc1C(C)(C)C |  | 6.54 µM (active)
13 | FC(F)(F)C(F)(F)C(F)(F)CC1CO1 (stereo unspecified) | inactive | 
14 | O=C(O)C(F)(F)C(F)(F)C(F)(F)C(=O)O | inactive | 
15 | Cc1cnccn1 | inactive | 
16 | CN(C(=O)C(F)(F)C(F)(F)C(F)(F)F)[Si](C)(C)C | inactive | 

Row | SMILES | outcome | AC50
17 | Brc1nc2ccccc2s1 | inactive | 
18 | CCN(CC)c1ccc2c(c1)Oc1cc(N(CC)CC)ccc1C21OC(=O)c2ccccc21 | inactive | 
19 | NC(O)(C(F)(F)F)C(F)(F)F | inactive | 
20 | O=C(O)C(F)(F)OC(F)(F)C(F)(F)OC(F)(F)C(F)(F)OC(F)(F)F | inactive | 
21 | O=C(O)C(F)(F)C(F)(F)C(F)(F)C(F)(F)C(F)(F)C(F)(F)C(F)F | inactive | 
22 | NC(=O)C(F)(F)C(F)(F)C(F)(F)C(F)F | inactive | 
23 | OC(O)C(F)(F)C(F)(F)F | inactive | 
24 | COC(F)(C(F)F)C(F)(F)F (stereo unspecified) | inactive | 
25 | Cc1ccc(O)c(-n2nc3ccccc3n2)c1 | inactive | 
26 | CCN=C1C=CC(=C(c2ccc(N(CC)CC)cc2)c2ccc(N(CC)CC)cc2)c2ccccc21 |  | 1.29 µM (active) and 1.26 µM (active)
27 | NC(=O)C(F)(F)C(F)(F)C(F)(F)C(F)(F)C(F)(F)C(F)(F)C(F)(F)F | inactive | 
28 | FC(F)(F)C(F)(F)C(F)(F)C(F)(F)C(F)(F)C(F)(F)C(F)(F)CCI | inactive | 
29 | Cc1ccc(S(=O)(=O)C(I)I)cc1 |  | 2.22 µM (active)
30 | OCCCC(F)(F)C(F)(F)C(F)(F)C(F)(F)C(F)(F)C(F)(F)C(F)(F)C(F)(F)F |  | 19 µM (active) and 13.3 µM (active)
31 | NC(=O)C(F)(F)C(F)(F)C(F)(F)C(F)(F)C(N)=O | inactive | 
32 | O=C(O)CCC(F)(F)C(F)(F)C(F)(F)F | inactive | 

These compounds were tested on Vascular cell adhesion molecule 1 (VCAM1), VCAM1 (gene 7412) (assay: BSK_hDFCGF_VCAM1: BioMAP Diversity Plus: hDFCGF Assay for Vascular cell adhesion molecule 1 (VCAM1) Biomarker Activity (AID 2283065;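 for AC50: VCAM-1 protein level quantified by ELISA after 24 h chemical exposure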)). Details: primary human foreskin fibroblasts; actives raise or lower the signal.
Method in brief: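 ELISA readout of VCAM-1 on human dermal fibroblast primary cultures, 24 h after chemical exposure. Gain or loss of signal fitted in both directions against DMSO baseline.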

Row | SMILES | outcome | AC50
33 | O=S(=O)(OCC(F)(F)F)C(F)(F)C(F)(F)C(F)(F)C(F)(F)F | inactive | 
34 | C=CC(=O)OCC(F)(F)C(F)(F)C(F)(F)C(F)(F)C(F)(F)C(F)(F)C(F)(F)C(F)F |  | 17 µM (active) and 17.5 µM (active)
35 | NS(=O)(=O)C(F)(F)C(F)(F)C(F)(F)C(F)(F)C(F)(F)C(F)(F)F | inactive | 26.9 µM (active)
36 | CC(C)CCCC(C)CCO (stereo unspecified) | inactive | 
37 | CCN(CC)c1ccc(C=O)cc1 | inactive | 
38 | O=C=Nc1cccc2c(N=C=O)cccc12 | inactive | 
39 | C=CC(=O)OCCC(F)(F)C(F)(F)C(F)(F)C(F)(F)F |  | 13.7 µM (active) and 19.4 µM (active)
40 | OCCCCC(F)(F)C(F)(F)C(F)(F)C(F)(F)F | inactive | 
41 | O=C(O)CCC(F)(F)C(F)(F)C(F)(F)C(F)(F)C(F)(F)C(F)(F)C(F)(F)F | inactive | 
42 | CCN(CC)c1ccc(N=Nc2ccccc2)cc1 |  | 20 µM (active)
43 | O=S(=O)(Cl)C(F)(F)C(F)(F)C(F)(F)C(F)(F)C(F)(F)C(F)(F)C(F)(F)C(F)(F)F | inactive | 
44 | O=C(Cl)C(F)(F)C(F)(F)C(F)(F)C(F)(F)C(F)(F)C(F)(F)F | inactive | 
45 | Cc1cc(O)c(C(C)(C)C)cc1C(C)(C)C |  | 5.41 µM (active)
46 | FC(F)(F)C(F)(F)C(F)(F)CC1CO1 (stereo unspecified) | inactive | 
47 | O=C(O)C(F)(F)C(F)(F)C(F)(F)C(=O)O | inactive | 
48 | Cc1cnccn1 | inactive | 
49 | CN(C(=O)C(F)(F)C(F)(F)C(F)(F)F)[Si](C)(C)C | inactive | 

Row | SMILES | outcome | AC50
50 | Brc1nc2ccccc2s1 | inactive | 
51 | CCN(CC)c1ccc2c(c1)Oc1cc(N(CC)CC)ccc1C21OC(=O)c2ccccc21 | inactive | 
52 | NC(O)(C(F)(F)F)C(F)(F)F | inactive | 
53 | O=C(O)C(F)(F)OC(F)(F)C(F)(F)OC(F)(F)C(F)(F)OC(F)(F)F | inactive | 
54 | O=C(O)C(F)(F)C(F)(F)C(F)(F)C(F)(F)C(F)(F)C(F)(F)C(F)F | inactive | 
55 | NC(=O)C(F)(F)C(F)(F)C(F)(F)C(F)F | inactive | 
56 | OC(O)C(F)(F)C(F)(F)F | inactive | 
57 | COC(F)(C(F)F)C(F)(F)F (stereo unspecified) | inactive | 
58 | Cc1ccc(O)c(-n2nc3ccccc3n2)c1 | inactive | 
59 | CCN=C1C=CC(=C(c2ccc(N(CC)CC)cc2)c2ccc(N(CC)CC)cc2)c2ccccc21 |  | 1.42 µM (active) and 854 nM (active)
60 | NC(=O)C(F)(F)C(F)(F)C(F)(F)C(F)(F)C(F)(F)C(F)(F)C(F)(F)F | inactive | 
61 | FC(F)(F)C(F)(F)C(F)(F)C(F)(F)C(F)(F)C(F)(F)C(F)(F)CCI | inactive | 
62 | Cc1ccc(S(=O)(=O)C(I)I)cc1 |  | 0.942 µM (active)
63 | OCCCC(F)(F)C(F)(F)C(F)(F)C(F)(F)C(F)(F)C(F)(F)C(F)(F)C(F)(F)F |  | 9.41 µM (active) and 6.1 µM (active)
64 | NC(=O)C(F)(F)C(F)(F)C(F)(F)C(F)(F)C(N)=O | inactive | 
65 | O=C(O)CCC(F)(F)C(F)(F)C(F)(F)F | inactive | 
